PubChem BioAssay (NCI)
The panel holds about 83,000 compounds, 20% with a hit somewhere; the sample as a whole holds those more often.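 Activity criterion: percent growth below 10, measured after cells in 96-well plates were exposed to a single compound concentration for 48 hours.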 Activity calls are given as the source filed them.

Columns and labels:
Assay in all cases: NCI-60 one-dose screen, 48 h (100 = growth as untreated, 0 = no growth, -100 = all killed)
Conditions in all cases: 10 µM unless noted
[1] = test system: DU-145 prostate
[2] = test system: K-562 leukemia
[3] = test system: MALME-3M melanoma
[4] = test system: MDA-MB-231 breast
[5] = test system: RXF 393 renal
[6] = test system: SF-268 CNS
[7] = test system: SF-295 CNS
[8] = test system: SF-539 CNS
[9] = test system: UACC-257 melanoma
[10] = test system: M14 melanoma
[11] = test system: HCT-15 colon
[12] = test system: HT29 colon
[13] = test system: SNB-75 CNS
[14] = test system: SNB-19 CNS
[15] = test system: U251 CNS
[16] = test system: PC-3 prostate
[17] = test system: SK-MEL-5 melanoma
[18] = test system: UACC-62 melanoma
[19] = test system: LOX IMVI melanoma
[20] = test system: SK-MEL-28 melanoma

Measured: growth

Cc1ccc(-c2cc(-c3ccccc3C)[nH]c(=O)c2C#N)s1
inactive: [1] 104% | [2] 85.6% | [3] 111% | [4] 84.8% | [5] 92% | [6] 95.8% | [7] 99.2% | [8] 91.5% | [9] 107% | [10] 109% | [11] 90.5% | [12] 122% | [13] 71.6% | [14] 88.5% | [15] 91.2% | [16] 85.6% | [17] 89.8% | [18] 75.5% | [19] 82.8% | [20] 110%

Cc1cc(=O)oc2c1ccc1oc(C#N)c(C)c12
inactive: [1] 102% | [2] 108% | [3] 97.2% | [4] 107% | [5] 113% | [6] 99.9% | [7] 102% | [8] 98.9% | [9] 105% | [10] 100% | [11] 98.9% | [12] 93.4% | [13] 92.9% | [14] 99.9% | [15] 99.4% | [16] 90.4% | [17] 100% | [18] 99.9% | [19] 88.2% | [20] 96.5%

CC(C)Sc1nc(NNC(N)=S)c(C#N)c(-c2ccc(F)cc2)n1
inactive: [1] 110% | [2] 92.5% | [3] 117% | [4] 98% | [5] 101% | [6] 101% | [7] 93.7% | [8] 91.7% | [9] 101% | [10] 104% | [11] 95.9% | [12] 115% | [13] 62.6% | [14] 97% | [15] 95% | [16] 102% | [17] 93.3% | [18] 91.1% | [19] 98.6% | [20] 113%

COc1cc(/C=N/n2c(CN3CCOCC3)nc3ccccc3c2=O)cc(OC)c1OC
inactive: [1] 115% | [2] 97.2% | [3] 106% | [4] 102% | [5] 117% | [6] 98.1% | [7] 98.6% | [8] 97.9% | [9] 97% | [10] 102% | [11] 106% | [12] 103% | [13] 94.4% | [14] 95.7% | [15] 98.7% | [16] 101% | [17] 101% | [18] 97.6% | [19] 100% | [20] 99.3%

O=c1[nH]c2ccccc2n1C1CCN(CCOc2ccccc2)CC1
inactive: [1] 73.4% | [2] 11.4% | [3] 99.9% | [4] 91.3% | [5] 28% | [6] 92.8% | [7] 76.9% | [8] 106% | [9] 95.1% | [10] 97% | [11] 85.1% | [12] 99.4% | [13] 80.5% | [14] 93.3% | [15] 88.9% | [16] 58.9% | [17] 95.6% | [18] 86% | [19] 95.2% | [20] 102%

N#C/C(=C\c1ccc2c(c1)OCO2)n1nnc2cc(F)c(F)cc21
inactive: [1] 36.7% | [2] 18% | [3] 70.8% | [4] 80.1% | [5] 32.3% | [6] 74.3% | [7] 102% | [8] 84.5% | [9] 75% | [10] 57% | [11] 40.5% | [12] 30.3% | [13] 20.6% | [14] 82.3% | [15] 83.8% | [16] 51.4% | [17] 75.5% | [18] 47.6% | [19] 57.3% | [20] 92.5%

N#Cc1c2c(nn(-c3ccccc3)c1=O)C(O)=C([N+](=O)[O-])C(c1ccccc1)C2 (configuration not stated)
inactive: [1] 26.2% | [2] 41% | [3] 86.1% | [4] 71.1% | [5] 49.7% | [6] 88% | [7] 98.9% | [8] 83% | [9] 87.7% | [10] 86.1% | [11] 54.7% | [12] 94.1% | [13] 90.6% | [14] 84.2% | [15] 57.7% | [16] 80.5% | [17] 92.9% | [18] 84.6% | [19] 17.9% | [20] 96.4%

COc1ccc(-c2cc(-c3cc(OC)ccc3OC)nc(SCC(=O)c3ccccc3)c2C#N)cc1
inactive: [1] 106% | [2] 105% | [3] 88.9% | [4] 94.4% | [5] 97.2% | [6] 99% | [7] 104% | [8] 94.8% | [9] 101% | [10] 98.1% | [11] 109% | [12] 95% | [13] 68% | [14] 107% | [15] 90.4% | [16] 88.3% | [17] 98.8% | [18] 78.4% | [19] 92.1% | [20] 103%

O=C(CCCCCCSc1nc(-c2ccccc2)cc(-c2ccc(Cl)cc2)n1)NO
inactive: [4] 25.3% | [6] 15% | [7] 27.1% | [8] 25% | [11] 15.6% | [13] 17.8% | [14] 18.3% | [16] 39.9% | [20] 42%
active: [1] 6.26% | [2] 8.35% | [3] 7.3% | [5] -17% | [9] 6.32% | [10] 6.52% | [12] 4.56% | [15] 0.693% | [17] -26.9% | [18] -1.11% | [19] -78%

Cc1cccc(Cc2cnc(NC(=O)/C=C/c3ccco3)s2)c1
active: [2] 8.09% | [5] -0.566% | [7] 6.75% | [8] -19.9% | [12] 6.71%
inactive: [1] 15.9% | [3] 54.8% | [4] 56.5% | [6] 49.4% | [9] 41.3% | [10] 10.3% | [11] 12.8% | [13] 16.8% | [14] 52.2% | [15] 20.6% | [16] 27.2% | [17] 11.2% | [18] 28.1% | [19] 18.8% | [20] 62.2%

CN(C)CCNc1nc2ccccc2c2c1c1c(n2Cc2ccccc2)-c2ccccc2C1=O
active: [1] -100% | [2] -57.9% | [3] -59% | [4] -79.8% | [5] -65.5% | [6] -81.9% | [7] -77.3% | [8] -91.3% | [9] -85.3% | [10] -81.8% | [11] -88.2% | [12] -100% | [13] -96.1% | [14] -86.3% | [15] -95.9% | [16] -88.6% | [17] -100% | [18] -94.1% | [19] -96.2% | [20] -100%

CC1OC(O[C@H]2/C=C/C=C/C=C/C=C/C=C/C=C/C=C/[C@H](C)[C@@H](O)[C@@H](C)[C@H](C)OC(=O)CC(O)CC(O)CCC(O)C(O)CC(O)C[C@]3(O)C[C@H](O)C(C(=O)O)C(C2)O3)C(O)[C@H](N)C1O (some centres not stated)
inactive: [2] 91.8% | [4] 58.7% | [7] 65% | [8] 17.2% | [10] 16.3% | [11] 76.7% | [12] 36.8% | [13] 57.8% | [14] 40.2% | [17] 35.9%
active: [1] -29.9% | [3] -66% | [5] -64.4% | [6] -70.4% | [9] -76% | [15] -57.1% | [16] -54.6% | [19] -12% | [20] -65.8%

Fc1c[c-]c(-c2ccccn2)c(F)c1.[CH3-].[Pt+2].c1ccc(P(C[PH+](c2ccccc2)c2ccccc2)c2ccccc2)cc1
active: [1] 5.54% | [2] 4.93% | [3] -83.2% | [4] -59% | [5] -82.3% | [7] 6.1% | [8] -86.3% | [9] -4.95% | [10] -20% | [11] -51.4% | [12] 1.16% | [13] -14.1% | [14] -54.8% | [15] -71.7% | [16] -33.2% | [17] -97.1% | [19] -92.9% | [20] -51.2%
inactive: [6] 16.9%

COc1ccccc1CNCCCN1C(=O)c2ccc3c4c(ccc(c24)C1=O)C(=O)N(CCCNCCCCN)C3=O
active: [1] -71.1% | [2] 3.21% | [3] -80.7% | [4] 9.4% | [5] -80.9% | [6] 0.101% | [7] 0.192% | [8] -75.3% | [9] -71.8% | [10] -80.2% | [12] -23.9% | [13] -95.3% | [14] -57.8% | [15] -67.4% | [16] -11.8% | [17] -98.3% | [19] -16.3% | [20] -94.1%
inactive: [11] 12.7%
